Of roughly 8,800 targets only a part is listed; those with a hit were picked by preference. About 0.5% of all pairs of compound and target were hits. Values without a mark were called inactive.
Columns and labels:
Experiment in all cases: log2 fold change, soluble protein after heating vs DMSO (PISA); higher = thermal stabilisation; K562 lysate, 10 uM; active = over 0.2 and 3.5 SD of the protein, either way, in both replicates (recomputed)
[1] = compound: CCCS(=O)(=O)Nc1ccc(F)c(C(=O)c2c[nH]c3ncc(-c4ccc(Cl)cc4)cc23)c1F [vemurafenib]
Summary of the method: (§1)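 Dounce homogenisation of K562 pellets in PBS pH 7.4 with 1 mM MgCl2 produced a crude extract, used at 1 mg/mL protein. Exposure to 10 μM compound lasted 30 min, and aliquots were then heated for 3 min across 48°C-58°C, pooled and brought to 0.5% NP-40 at 4°C. The supernatant after 21,000xg for 90 min was quantified by TMTpro 16plex LC-MS/MS with channel sums equalised. Duplicate values are given as log-two fold change in thermal stability relative to solvent controls.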

[2] = compound: CCCS(=O)(=O)Nc1ccc(F)c(C(=O)c2c[nH]c3ncc(Cl)cc23)c1F
Summary of the method: as §1

[3] = compound: CCN(CCCOc1ccc2c(Nc3cc(CC(=O)Nc4cccc(F)c4)[nH]n3)ncnc2c1)CCOP(=O)(O)O [barasertib]
Summary of the method: as §1

[4] = compound: CC[C@@H]1C(=O)N(C)c2cnc(Nc3ccc(C(=O)NC4CCN(C)CC4)cc3OC)nc2N1C1CCCC1
Summary of the method: as §1

[5] = compound: CC[C@@H]1C(=O)N(C)c2cnc(Nc3ccc(C(=O)N[C@H]4CC[C@H](N5CCN(CC6CC6)CC5)CC4)cc3OC)nc2N1C(C)C [volasertib]
Summary of the method: as §1

[6] = compound: CCn1c(C(=O)N(C2CC2)C2CC2)cc2c3c(ncn3C)c(Nc3cc(C)n(C)n3)nc21
Summary of the method: as §1

[7] = compound: CCn1cc(-c2ccnc3[nH]c(-c4cccc(CN(C)C)c4)cc23)c(-c2ccc(NC(=O)N(C)C)cc2)n1
Summary of the method: as §1

[8] = compound: CN1CCC(CNc2ccc3ncc(-c4cccc(OC(F)(F)F)c4)n3n2)CC1
Summary of the method: as §1

[9] = compound: CN1CCN(CCOc2cc(OC3CCOCC3)c3c(Nc4c(Cl)ccc5c4OCO5)ncnc3c2)CC1 [saracatinib]
Summary of the method: as §1

[10] = compound: CN1CCN(c2nc(C3=C(c4c[nH]c5ccccc45)C(=O)NC3=O)c3ccccc3n2)CC1 [sotrastaurin]
Summary of the method: as §1

ADAR isoform 4 (UniProt P55265)
log2 fold change [1]: 0.077
log2 fold change [2]: 0.051
log2 fold change [3]: 0.061
log2 fold change [4]: 0.011
log2 fold change [5]: 0.003
log2 fold change [6]: 0.025
log2 fold change [7]: -0.001
log2 fold change [8]: -0.049
log2 fold change [9]: 0.04
log2 fold change [10]: 0.032

ALG3 (UniProt Q92685)
log2 fold change [1]: 0.084
log2 fold change [2]: -0.011
log2 fold change [3]: 0.031
log2 fold change [4]: 0.012
log2 fold change [5]: 0.01
log2 fold change [6]: 0.032
log2 fold change [7]: -0.371
log2 fold change [8]: 0.06
log2 fold change [9]: 0.068
log2 fold change [10]: 0.029

ARHGAP25 isoform 4 (UniProt P42331)
Sequence of UniProt P42331 (P42331 whole entry, looked up): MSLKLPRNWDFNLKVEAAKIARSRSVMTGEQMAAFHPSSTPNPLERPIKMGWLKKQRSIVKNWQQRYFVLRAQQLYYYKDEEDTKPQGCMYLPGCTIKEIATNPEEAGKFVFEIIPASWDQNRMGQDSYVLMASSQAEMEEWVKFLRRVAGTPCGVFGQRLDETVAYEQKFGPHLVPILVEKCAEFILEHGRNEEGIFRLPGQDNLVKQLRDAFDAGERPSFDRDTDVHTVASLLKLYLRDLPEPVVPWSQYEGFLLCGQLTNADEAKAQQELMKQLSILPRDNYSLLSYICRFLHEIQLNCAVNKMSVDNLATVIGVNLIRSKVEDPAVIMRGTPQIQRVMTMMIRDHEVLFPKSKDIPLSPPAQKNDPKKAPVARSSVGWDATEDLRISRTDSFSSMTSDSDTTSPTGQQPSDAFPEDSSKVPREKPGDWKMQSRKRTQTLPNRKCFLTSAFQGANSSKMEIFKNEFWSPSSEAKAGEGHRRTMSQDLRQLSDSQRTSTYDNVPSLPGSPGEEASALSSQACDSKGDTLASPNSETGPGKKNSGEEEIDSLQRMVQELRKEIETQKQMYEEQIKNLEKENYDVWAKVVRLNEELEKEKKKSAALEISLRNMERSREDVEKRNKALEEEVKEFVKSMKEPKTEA
log2 fold change [1]: 0.021
log2 fold change [2]: 0.049
log2 fold change [3]: 0.081
log2 fold change [4]: -0.045
log2 fold change [5]: -0.029
log2 fold change [6]: -0.032
log2 fold change [7]: -0.012
log2 fold change [8]: 0.019
log2 fold change [9]: -0.034
log2 fold change [10]: 0.043

APAF1 (UniProt O14727)
log2 fold change [1]: -0.014
log2 fold change [2]: -0.012
log2 fold change [3]: 0.073
log2 fold change [4]: -0.087
log2 fold change [5]: -0.056
log2 fold change [6]: 0.001
log2 fold change [7]: 0.115
log2 fold change [8]: -0.012
log2 fold change [9]: -0.028
log2 fold change [10]: 0.015

ARL15 (UniProt Q9NXU5)
Sequence of UniProt Q9NXU5 (Q9NXU5 whole entry, looked up): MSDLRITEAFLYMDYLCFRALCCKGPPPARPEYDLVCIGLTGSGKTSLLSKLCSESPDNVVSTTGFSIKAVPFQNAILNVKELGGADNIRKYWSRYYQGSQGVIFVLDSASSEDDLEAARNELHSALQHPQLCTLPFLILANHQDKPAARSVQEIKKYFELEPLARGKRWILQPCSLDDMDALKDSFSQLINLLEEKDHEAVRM
log2 fold change [1]: -0.057
log2 fold change [2]: -0.019
log2 fold change [3]: 0.002
log2 fold change [4]: -0.082
log2 fold change [5]: -0.009
log2 fold change [6]: 0.035
log2 fold change [7]: 0.765 (active)
log2 fold change [8]: -0.119
log2 fold change [9]: -0.01
log2 fold change [10]: 0.049

ALKBH1 (UniProt Q13686)
Sequence of UniProt Q13686 (Q13686 whole entry, looked up): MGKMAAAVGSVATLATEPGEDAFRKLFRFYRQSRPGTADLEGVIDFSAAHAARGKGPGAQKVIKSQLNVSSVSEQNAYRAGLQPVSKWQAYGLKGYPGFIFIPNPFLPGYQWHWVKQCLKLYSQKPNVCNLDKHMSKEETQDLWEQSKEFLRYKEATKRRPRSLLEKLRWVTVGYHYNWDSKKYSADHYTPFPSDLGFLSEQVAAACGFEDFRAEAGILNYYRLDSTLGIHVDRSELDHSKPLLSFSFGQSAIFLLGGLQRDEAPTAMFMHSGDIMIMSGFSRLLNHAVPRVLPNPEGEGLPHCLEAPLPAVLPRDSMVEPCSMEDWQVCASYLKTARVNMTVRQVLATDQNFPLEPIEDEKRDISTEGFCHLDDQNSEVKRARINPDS
log2 fold change [1]: 0.069
log2 fold change [4]: -0.05
log2 fold change [6]: -0.043
log2 fold change [7]: 0.015
log2 fold change [8]: -0.072
log2 fold change [9]: -0.037

ACTG1 (UniProt K7EM38)
log2 fold change [2]: -0.259
log2 fold change [4]: -0.208
log2 fold change [5]: -0.124

ANXA2 (UniProt H0YL33)
log2 fold change [2]: 0.012
log2 fold change [3]: 0.37
log2 fold change [5]: 0.136
log2 fold change [6]: 0.012
log2 fold change [7]: 0.643 (active)
log2 fold change [8]: -0.416
log2 fold change [9]: 0.088
log2 fold change [10]: 0.214

ANP32E isoform 3 (UniProt Q9BTT0)
Sequence of UniProt Q9BTT0 (Q9BTT0 whole entry, looked up): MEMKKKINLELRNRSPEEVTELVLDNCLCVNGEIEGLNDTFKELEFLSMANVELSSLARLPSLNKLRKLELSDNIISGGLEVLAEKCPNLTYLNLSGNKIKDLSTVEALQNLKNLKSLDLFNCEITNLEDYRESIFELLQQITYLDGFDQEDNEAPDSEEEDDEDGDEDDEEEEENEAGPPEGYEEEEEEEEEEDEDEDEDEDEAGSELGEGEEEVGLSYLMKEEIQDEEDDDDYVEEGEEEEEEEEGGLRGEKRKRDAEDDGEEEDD
log2 fold change [1]: 0.034
log2 fold change [3]: -0.086
log2 fold change [4]: -0.026
log2 fold change [7]: -0.724 (active)
log2 fold change [8]: 0.468

ANKRD30A (UniProt Q9BXX3)
Sequence of UniProt Q9BXX3 (Q9BXX3 whole entry, looked up): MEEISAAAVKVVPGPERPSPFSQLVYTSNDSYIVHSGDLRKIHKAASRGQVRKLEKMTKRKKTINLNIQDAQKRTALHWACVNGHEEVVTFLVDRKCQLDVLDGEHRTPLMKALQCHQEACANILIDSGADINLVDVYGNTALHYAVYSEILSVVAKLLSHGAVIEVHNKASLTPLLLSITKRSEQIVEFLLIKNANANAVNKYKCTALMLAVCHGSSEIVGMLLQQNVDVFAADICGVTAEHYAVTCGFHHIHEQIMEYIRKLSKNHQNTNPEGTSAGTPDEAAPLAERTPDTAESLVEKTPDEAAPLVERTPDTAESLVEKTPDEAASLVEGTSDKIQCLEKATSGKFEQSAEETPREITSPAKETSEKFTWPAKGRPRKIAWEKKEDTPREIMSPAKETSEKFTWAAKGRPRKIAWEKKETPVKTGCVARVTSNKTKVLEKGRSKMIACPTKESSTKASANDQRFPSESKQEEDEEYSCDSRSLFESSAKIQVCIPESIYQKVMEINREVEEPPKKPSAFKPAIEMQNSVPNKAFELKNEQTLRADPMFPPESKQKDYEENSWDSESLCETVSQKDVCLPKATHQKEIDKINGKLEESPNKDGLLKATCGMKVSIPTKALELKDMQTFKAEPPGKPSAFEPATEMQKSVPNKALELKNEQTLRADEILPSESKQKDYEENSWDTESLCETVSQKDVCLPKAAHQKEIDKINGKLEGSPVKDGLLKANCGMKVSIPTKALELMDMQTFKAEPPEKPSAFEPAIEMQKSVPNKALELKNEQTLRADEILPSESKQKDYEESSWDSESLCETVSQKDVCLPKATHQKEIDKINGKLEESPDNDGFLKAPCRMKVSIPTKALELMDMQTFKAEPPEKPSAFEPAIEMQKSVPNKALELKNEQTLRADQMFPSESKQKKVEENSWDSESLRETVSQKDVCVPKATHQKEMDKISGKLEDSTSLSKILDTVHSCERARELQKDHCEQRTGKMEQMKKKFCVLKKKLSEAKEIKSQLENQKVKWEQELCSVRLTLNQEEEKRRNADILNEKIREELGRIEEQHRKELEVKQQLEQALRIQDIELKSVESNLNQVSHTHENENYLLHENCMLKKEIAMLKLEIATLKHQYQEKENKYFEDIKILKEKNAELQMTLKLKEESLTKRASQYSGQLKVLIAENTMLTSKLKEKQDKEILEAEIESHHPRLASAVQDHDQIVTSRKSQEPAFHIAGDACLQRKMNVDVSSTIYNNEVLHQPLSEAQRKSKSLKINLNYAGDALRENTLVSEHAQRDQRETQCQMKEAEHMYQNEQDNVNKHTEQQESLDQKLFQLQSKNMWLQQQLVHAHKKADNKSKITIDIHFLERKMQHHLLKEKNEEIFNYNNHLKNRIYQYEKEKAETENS
log2 fold change [2]: 0.111
log2 fold change [3]: 0.087
log2 fold change [4]: -0.102
log2 fold change [5]: -0.08
log2 fold change [6]: 0.152
log2 fold change [7]: 0.262
log2 fold change [8]: 0.891
log2 fold change [9]: 0.072
log2 fold change [10]: 0.032

ACLY isoform 2 (UniProt P53396)
Sequence of UniProt P53396 (P53396 whole entry, looked up): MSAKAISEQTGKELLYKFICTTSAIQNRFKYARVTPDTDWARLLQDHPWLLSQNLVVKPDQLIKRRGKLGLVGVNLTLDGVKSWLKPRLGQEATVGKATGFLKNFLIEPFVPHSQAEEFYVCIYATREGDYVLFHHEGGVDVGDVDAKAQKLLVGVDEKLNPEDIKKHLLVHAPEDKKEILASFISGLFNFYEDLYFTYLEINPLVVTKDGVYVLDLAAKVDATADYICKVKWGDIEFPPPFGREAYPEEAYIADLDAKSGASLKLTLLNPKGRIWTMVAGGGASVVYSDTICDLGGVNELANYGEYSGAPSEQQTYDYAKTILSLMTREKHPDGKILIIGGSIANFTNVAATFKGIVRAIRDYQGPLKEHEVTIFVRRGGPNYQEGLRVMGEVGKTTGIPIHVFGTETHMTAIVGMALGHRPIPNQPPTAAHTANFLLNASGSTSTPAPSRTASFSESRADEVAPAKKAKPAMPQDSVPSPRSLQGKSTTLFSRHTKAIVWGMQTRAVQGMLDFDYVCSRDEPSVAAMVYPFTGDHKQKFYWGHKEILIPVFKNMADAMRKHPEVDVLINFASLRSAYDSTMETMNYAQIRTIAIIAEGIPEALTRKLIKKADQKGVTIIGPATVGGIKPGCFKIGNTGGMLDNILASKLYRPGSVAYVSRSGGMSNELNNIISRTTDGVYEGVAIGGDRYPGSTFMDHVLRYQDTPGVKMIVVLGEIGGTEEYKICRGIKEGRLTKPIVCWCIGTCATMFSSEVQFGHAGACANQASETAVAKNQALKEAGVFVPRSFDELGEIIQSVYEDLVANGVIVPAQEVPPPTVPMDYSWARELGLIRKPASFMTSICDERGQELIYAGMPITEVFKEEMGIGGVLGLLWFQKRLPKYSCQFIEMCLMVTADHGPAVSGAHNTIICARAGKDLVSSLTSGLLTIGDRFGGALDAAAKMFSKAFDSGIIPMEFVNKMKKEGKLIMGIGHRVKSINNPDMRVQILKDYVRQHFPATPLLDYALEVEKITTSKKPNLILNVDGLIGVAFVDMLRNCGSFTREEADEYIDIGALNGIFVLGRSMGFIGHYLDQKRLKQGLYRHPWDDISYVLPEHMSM
log2 fold change [1]: 0.035
log2 fold change [2]: 0
log2 fold change [3]: -0.088
log2 fold change [4]: 0.045
log2 fold change [5]: -0.033
log2 fold change [6]: -0.187
log2 fold change [7]: -0.485 (active)
log2 fold change [8]: 0.43
log2 fold change [10]: 0.02

ANXA5 (UniProt P08758)
Sequence of UniProt P08758 (P08758 whole entry, looked up): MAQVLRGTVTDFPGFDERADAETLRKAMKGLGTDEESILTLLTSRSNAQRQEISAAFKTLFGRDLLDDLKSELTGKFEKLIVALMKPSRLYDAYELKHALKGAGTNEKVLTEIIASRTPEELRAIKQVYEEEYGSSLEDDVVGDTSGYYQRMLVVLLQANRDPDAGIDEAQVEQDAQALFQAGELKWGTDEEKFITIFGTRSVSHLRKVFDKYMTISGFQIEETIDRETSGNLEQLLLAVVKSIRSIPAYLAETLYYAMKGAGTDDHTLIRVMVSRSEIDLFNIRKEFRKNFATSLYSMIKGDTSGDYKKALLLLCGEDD
log2 fold change [1]: -0.034
log2 fold change [2]: -0.011
log2 fold change [3]: 0.003
log2 fold change [4]: -0.073
log2 fold change [5]: -0.001
log2 fold change [6]: 0.059
log2 fold change [7]: 0.022
log2 fold change [8]: -0.064
log2 fold change [9]: -0.008
log2 fold change [10]: 0.024

ADK, A0A5F9ZH76
log2 fold change [2]: -0.174
log2 fold change [3]: -0.019
log2 fold change [5]: 0.167

ANKRD40 (UniProt Q6AI12)
Sequence of UniProt Q6AI12 (Q6AI12 whole entry, looked up): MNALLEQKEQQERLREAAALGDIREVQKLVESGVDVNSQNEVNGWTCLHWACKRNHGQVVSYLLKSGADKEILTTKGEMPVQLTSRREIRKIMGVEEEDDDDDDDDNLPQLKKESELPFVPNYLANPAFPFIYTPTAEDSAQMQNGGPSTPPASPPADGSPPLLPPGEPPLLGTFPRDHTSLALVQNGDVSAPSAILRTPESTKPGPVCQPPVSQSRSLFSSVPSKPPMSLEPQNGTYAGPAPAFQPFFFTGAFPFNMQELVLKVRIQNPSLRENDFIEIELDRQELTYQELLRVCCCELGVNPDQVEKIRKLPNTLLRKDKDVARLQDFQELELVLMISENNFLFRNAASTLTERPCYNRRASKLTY
log2 fold change [1]: 0.501
log2 fold change [3]: -0.091
log2 fold change [4]: -0.118
log2 fold change [6]: -0.066
log2 fold change [7]: 0.094
log2 fold change [8]: -0.075
log2 fold change [9]: -0.101
log2 fold change [10]: 0.012

AP3D1 isoform 2 (UniProt O14617)
log2 fold change [1]: 0.002
log2 fold change [2]: -0.085
log2 fold change [5]: -0.012
log2 fold change [7]: -0.231
log2 fold change [8]: 0.058

AMDHD2 (UniProt Q9Y303)
log2 fold change [1]: -0.128
log2 fold change [7]: -0.116
log2 fold change [8]: 0.052
log2 fold change [10]: 0.047

ABI1 isoform 6 (UniProt Q8IZP0)
log2 fold change [2]: -0.219
log2 fold change [4]: 0.248
log2 fold change [5]: 0.026

ABL1 isoform 2 (UniProt P00519)
log2 fold change [1]: 0.05
log2 fold change [2]: 0.125
log2 fold change [3]: 0.031
log2 fold change [4]: -0.03
log2 fold change [5]: -0.012
log2 fold change [6]: -0.048
log2 fold change [7]: 0.156
log2 fold change [8]: -0.097
log2 fold change [10]: -0.012

From the supplement of paper PMC10849652
